Source: PubChem BioAssay
MARV entry inh: blocks Marburg virus binding to or entry into cells. Marburg virus pseudotyped entry inhibition, cell reporter. Potency, µM (highest dose often 37.8 µM), for inactives: at the highest dose activity change, negative = inhibition, usual class: inhibitors. actives 1.8% (n = 300,000). AID 540276; calls by dose curve; tested in HEK293 cells; further: potency means the concentration at half of the fitted maximal effect; on the % scale 0 is the no-effect control and ±100 the full control effect
LASV entry inh: blocks Lassa virus binding to or entry into cells; Lassa virus pseudotype entry inhibition, cell reporter; Potency, µM (top dose mostly 37.9 µM), for inactives: at the top dose activity change, negative = inhibition, hits mostly inhibitors; actives 1.2% (n = 300,000); calls by dose curve; tested in HEK293 cells; further: potency means the concentration at half of the fitted maximal effect; on the % scale 0 is the no-effect control and ±100 the full control effect; nearly all actives have a fitted effect of over 50% in size
Cycloheximide cs: counter-screen for Shiga toxin inhibitors: cycloheximide protein synthesis inhibition; max response, %; actives 12% (n = 300,000); cell reporter, cycloheximide protein synthesis inhibition counterscreen; in the data active means max response mostly above about 13%, no sharp cut-off; inactive means mostly below about 14%; further: read at 38.3 µM for the half of the compounds with a filed dose; 0% is about no effect
Shiga inhibitor: Shiga toxin inhibition. Vero cells, Shiga toxin protein synthesis inhibition reporter. inhibition, % at 38.7 µM. actives 9.2% (n = 290,000); in the data active means inhibition mostly above about 28%, no sharp cut-off; inactive means mostly below about 43%; further: 0% is about no effect
Pf growth 48h: inhibits P. falciparum growth in the first generation, 48 h | P. falciparum luciferase growth in erythrocytes, 48 h | Potency, µM (top dose mostly 28.7 µM), for the others: at the top dose activity change, negative = inhibition, hits mostly inhibitors | actives 5.9% (n = 310,000) | AID 504832; further: potency means the concentration at half of the fitted maximal effect; on the % scale 0 is the no-effect control and ±100 the full control effect
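Here the parasites carry a stable luciferase gene and grow inside erythrocytes in Albumax-based RPMI medium with compound for one erythrocytic cycle. Activity is scored as loss of luminescent signal.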
Pf growth 96h: P. falciparum growth inhibition at 96 hour, primary screen for plastid delayed-death inhibitors; AID 504834; P. falciparum luciferase reporter growth, 96 h; Potency, µM (top dose mostly 28.7 µM), inactives show at the top dose activity change, negative = inhibition, actives largely listed as inhibitors; actives 6.9% (n = 320,000); further: potency means the concentration at half of the fitted maximal effect; on the % scale 0 is the no-effect control and ±100 the full control effect
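Cell-based qHTS: luciferase-tagged P. falciparum in erythrocytes (2% hematocrit, 0.05% parasitemia final) incubated with compounds for 96 hours, 37 C, 5% CO2; luciferase detection reagent then added and luminescence measured.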
The depositor's hits bear a star; u = inconclusive; x = not tested or not shown; [ ] = remark or other dose. Sampled rows, rich in hits. Any-hit rate of the full collection: about 19%. Unless noted, the call rests on the fitted dose curve; in most records, active means well fitted inhibition curve with a large enough effect; inconclusive means small, poorly fitted or top-dose-only effect, or another doubt; inactive means no such curve, though single readings can be large or run the other way.

SMILES | MARV entry inh | LASV entry inh | Cycloheximide cs | Shiga inhibitor | Pf growth 48h | Pf growth 96h
Cc1cc(C(=O)NP(=O)(N2CCOCC2)N2CCOCC2)c(C)n1C1CC1 | x | x | -4 | 2 | 160% | 2%
Nc1c(C(=O)N2CCCCC2)sc2nc3c(cc12)CCCC3 | -24%[46.1 µM] | 12%[46.1 µM] | 50* | 108* | 199% | 0%
COC(=O)CC(CP(=O)(O)CN(C)C=O)C(=O)OC (configuration not stated) | x | x | -2 | 13 | 0% | 10%
CCCN(CCC)C(=O)c1c(C)[nH]c(C(=O)OCC)c1C | 8% | 1% | 1 | 2 | -7% | 4%
C/C(=N\Nc1ccc(C(=O)O)cc1)c1ccc(Cl)s1 | x | x | 40* | 62* | 148% | u
N#C/C(=C\c1ccco1)Sc1nc2ccccc2s1 | u | 3% | 69* | 39* | 25% | 14%
Cc1ccsc1C(=O)N1CCCC(CCC(=O)NCc2ccccc2F)C1 (configuration not stated) | -28% | -28% | 15* | 29 | 0% | u
CCC(=O)OCC(=O)C1(OC(=O)CC)[C@H](C)C[C@H]2[C@H]3[C@H]([C@@H](O)C[C@@]21C)[C@@]1(C)C=CC(=O)C=C1C[C@H]3Cl (some centres not stated) | x | x | x | x | u | 0%
O=C(NCc1ccc(Cl)cc1)C1=Cc2cc(Br)ccc2OC1 | x | 0%[46.1 µM] | x | x | x | x
Cc1ccc(N2NC(C)(c3cccs3)NC2=S)cc1 (configuration not stated) | u | -28% | 31* | 74* | 17% | u
Cc1ccc(-n2cnc3cc(NCc4cccs4)ccc32)cc1 | u | u | 53* | 100* | x | u
COC(=O)c1ccc(NC(=O)Nc2ccc(OC)c(OC)c2)cc1 | 0% | 25% | -2 | 12 | -9% | -48%[5.75 µM]
Cc1ccc(NC(=O)CC2NCCNC2=O)cc1 (configuration not stated) | -3% | 14% | 11* | 17 | 23% | 27%
CCOC(=O)c1cc2sc(C)cc2n1CC(=O)Nc1cccc(C)c1C | -2% | -22% | -1 | 0 | u | 10%
CCOC(=O)N1CC=C2C(C#N)=C(N)C(C#N)(C#N)[C@H](c3ccc(OC(C)C)c(OCC)c3)[C@H]2C1 | u | -16% | 9 | -8 | 5.2µM* | -19%
COc1ccc(CCN(C)C(=O)c2cc(S(=O)(=O)N3CCCCC3)ccc2Cl)cc1OC | u | -25% | x | x | 13µM* | u
OC(COC(c1ccccc1)c1ccccc1)CN1CCCCC1 (configuration not stated) | -14% | -22% | -2 | -7 | u | u
O=C(O)CCc1ccc(-c2cccs2)n1-c1ccc(C(=O)O)cc1 | 5% | x | 1 | 19 | x | u
CC1=NN(C(=O)c2ccccc2F)C(O)(c2ccc(Cl)cc2)C1 (configuration not stated) | x | x | 15 | 57 | 0% | 13µM*
N#Cc1cccc(-c2nnc(SCc3ccccc3C#N)o2)c1 | 29% | 10% | 46* | 89* | 30% | 29%
COc1ccc(N2C3=C(CC4=C2CC(C)(C)CC4=O)C(=O)CC(C)(C)C3)cc1 | u | -31% | -3 | -10 | 9.3µM* | 13µM*
Cc1ccc(NC(=O)c2cc(-c3cccs3)nc3ccccc23)c(C)c1 | u | 5%[46.1 µM] | x | x | x | x
COc1cc(NC(=O)c2ccc3c(c2)OCO3)c2ncccc2c1 | -25% | 21% | 9 | 26 | 116% | x
O=C(NCCCN1CCCC1=O)C1CCC(CNS(=O)(=O)c2ccc(Cl)cc2)CC1 (configuration not stated) | x | x | -7 | 33 | 4% | 12µM*
C/C(CC(=O)Nc1ccc2c(c1)OCO2)=N\NC(=O)c1ccccc1N | 24%[14.2 µM] | -8% | 59* | 101* | u | u
SMILES | MARV entry inh | LASV entry inh | Cycloheximide cs | Shiga inhibitor | Pf growth 48h | Pf growth 96h
O=C(c1cccs1)N1CCCN(c2ncnc3scc(-c4ccccc4)c23)CC1 | u | u | -1 | 12 | 5.9µM* | 10µM*
N[C@@H](CSSC[C@H](N)C(=O)O)C(=O)O | x | x | -5 | -5 | x | x
C/C(CC(=O)NCc1ccccc1)=N\NC(=O)c1cnccn1 | 9% | 1% | 12* | 40* | 13% | -14%
COC(=O)c1sccc1-c1ccc(/C=N/OCc2c(Cl)cccc2Cl)o1 | 15% | -8% | 0 | 9 | -2% | u
C/C(=N\NC(=O)C(c1ccccc1)c1ccccc1)c1ccc(O)cc1 | x | x | 3 | -16 | u | u
CC(C)C[C@H](NC(=O)c1nc[nH]c1C(=O)N(C)Cc1ccccc1)C(=O)OC(C)(C)C | x | x | -1 | -4 | u | 7.4µM*
CCCCCCN(C(=O)CCCCCN1C(=O)NC(c2ccc(C(C)(C)C)cc2)C(C(=O)OCc2ccccc2)=C1C)C(C(=O)NCCCC)c1ccc(OCC(=O)OC)c(C(=O)OC)c1 (configuration not stated) | x | x | -3 | -3 | 2.1µM* | 2.1µM*
COc1ccc(-c2csc(CCN3N=C(C)CC3=O)n2)cc1 | -26%[46.1 µM] | 3% | 15 | 61 | 4.1µM* | u
CCOC(=O)c1cc2sc(C)cc2n1CC(=O)Nc1ccc2c(c1)OCCO2 | -24% | 0% | 12* | 26 | -9% | 0.74µM*
Cn1cccc1Cc1nnc(SCC(=O)Nc2ccc3c(c2)OCCO3)n1CCc1ccccc1 | 5% | x | 5 | -4 | x | 12µM*
O=C(/C=C/c1ccco1)N1CCN(c2ncccn2)CC1 | u | u | 19* | 92* | 77% | 14%
O=C(COc1coc(CN2CCN(c3cccc(Cl)c3)CC2)cc1=O)NC1CCCC1 | -22% | -28% | x | x | 9.3µM* | u
CCOc1ncccc1-c1nc(-c2cccs2)no1 | x | x | 50* | 60* | x | -8%
O=C(C1CCCO1)N1CCN(S(=O)(=O)c2ccc(Cl)cc2)CC1 (configuration not stated) | 18% | 7% | -3 | 0 | 7% | 38%
CCOc1ccccc1N(CC(=O)Nc1cc(OC)ccc1OC)S(=O)(=O)c1ccccc1 | x | x | 1 | 15 | u | 48%
CC1CCCC(C)N1C(=O)CN1C(=O)C(C)(C)Oc2ccc(C(=O)NC3CCCCC3)cc21 (configuration not stated) | 14% | 0% | 1 | 4 | u | u
COc1ccc(/C=C(/NC(=O)/C=C/c2ccccc2)C(=O)NCCCCCC(=O)O)cc1 | 6% | 1% | 0 | -12 | -14% | -9%
COc1ccc(NC(=S)NCc2ccco2)c(OC)c1 | -2%[46.1 µM] | 6% | -3 | -7 | x | 33%
Cc1cc2c(cc(C(=O)NCc3cccnc3)n2Cc2ccc(Cl)cc2)o1 | -1% | 31%[14.3 µM] | -3 | -26 | u | 10µM*
COc1ccccc1OCCCCN1CCC(C)CC1 | u | -30% | -3 | -9 | 6% | 18%
O=C(C/C=N/OCc1c(Cl)cccc1Cl)c1ccccc1 | -7% | -9% | 37* | 48 | u | u
O=C(NC1CCCCC1)N1CCc2ccccc21 | 29% | 17% | 28* | 47* | 105% | 5%
CCOC(=O)CCCc1ccc(/C(C)=N/NC(N)=S)cc1 | u | u | 15* | 25 | u | u
COc1ccc(OC)c(/C=C/C(=O)OCC(=O)N2CCN(S(=O)(=O)c3ccc(C)cc3C)CC2)c1 | -19% | -5% | x | x | 19% | 12%
O=C(NC(=S)Nc1ccc(CN2CCCCC2)cc1)c1cc2ccccc2o1 | x | x | 14* | 24 | u | 1%
COc1ccc(S(=O)(=O)NC2CC(=O)N(c3ccc4c(c3)OCCO4)C2)cc1 (configuration not stated) | 6%[46.1 µM] | 11% | x | x | u | -8%
